Molecules are shown by their SMILES. Among all 150,000 compounds or so, about 6,500 (4.3%) were called active. About 12% were inconclusive and are not listed. For the sample, actives were picked, then their nearest neighbours and some compounds at random. Unmarked numbers belong to inactive results. Calls come from the whole dose curve; as a rule, active = well fitted inhibition curve with a large enough effect (not every such curve was filed as active); inconclusive = small, poorly fitted or top-dose-only effect, or another doubt; inactive = no such curve, though single readings can be large or run the other way.
% is set by controls: 0 for no effect and ±100 for the full control effect; potency is the fitted concentration of half-maximal effect.

The target in this experiment is 15-hydroxyprostaglandin dehydrogenase [NAD(+)] (Homo sapiens) (UniProt P15428). The experiment can be described thus: qHTS Assay for Inhibitors of HPGD (15-Hydroxyprostaglandin Dehydrogenase). As to conditions: purified HPGD, NADH fluorescence kinetic, PGE2 substrate; activity change, negative = inhibition: stronger effect = lower value. The gist of the method: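 NADH formation kinetics: reaction with 30 uM PGE2 and 1 mM NAD+ (final), 20 nM enzyme, Tris-HCl pH 8 with Tween 20, after 15 min compound preincubation at room temperature. Fluorescence change, last versus first of five reads.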
Chain of 15-hydroxyprostaglandin dehydrogenase [NAD(+)] (Homo sapiens) (P15428 whole entry, looked up): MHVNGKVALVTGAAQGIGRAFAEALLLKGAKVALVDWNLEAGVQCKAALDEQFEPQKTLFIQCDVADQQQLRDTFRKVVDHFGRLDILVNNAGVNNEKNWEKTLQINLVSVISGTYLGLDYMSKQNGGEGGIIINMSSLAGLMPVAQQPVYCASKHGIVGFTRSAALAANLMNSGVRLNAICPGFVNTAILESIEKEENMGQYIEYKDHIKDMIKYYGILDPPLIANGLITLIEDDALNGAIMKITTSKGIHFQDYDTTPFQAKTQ
(In general: qHTS replaces the single test concentration by a dilution series.)
For the compound `Cn1cccc1/C=C1\SC(=S)N(NC(=O)c2ccc(Cl)cc2)C1=O`, the activity change, negative = inhibition was -8.93%.
`C[C@H]1Cc2c(-c3ccccc3)nc3c(c2CO1)CN(C(=O)C1CC1)CC3`: the activity change, negative = inhibition was -5.41%.
Regarding `CN(C)c1cc2c(Nc3ccc4c(cnn4Cc4ccccc4)c3)ncnc2cn1`, the Potency is 12.6 µM (active).
For the compound `CCC(CC)c1nnc(NC(=O)/C=C/c2ccco2)s1`, the activity change, negative = inhibition is -29.6%.
Take `O=C1NC(c2ccccc2)=NC1(Nc1ccccn1)C(F)(F)F` (configuration not stated): the activity change, negative = inhibition is -0.712%.
On to `CS(=O)(=O)N(Cc1ccccc1)c1ccc(C(=O)NN=C2CCCCCC2)cc1`, for which the activity change, negative = inhibition is -5.89%.
As to `COc1cc(/C=C/C(=O)O)cc(S(=O)(=O)Nc2ccccc2SC)c1OC`, the activity change, negative = inhibition was -7.12%.
Still for that read-out and setting: next, `O=C(CSC1CC(=O)N(CCc2ccccc2)C1=O)Nc1ccc(Cl)cc1` (configuration not stated): -11.7%.
Regarding `Cc1ccccc1N/C(SCc1ccc(Cl)cc1)=C(/C#N)C(N)=O`, the activity change, negative = inhibition was -18.2%.
Take `CC1CN(C(=S)SCC(=O)c2ccccc2)CC(C)O1` (configuration not stated): the activity change, negative = inhibition is -10.1%.
Turning to `COc1ccccc1CNc1ncnc2ccc(-c3c(C)noc3C)cc12`, the Potency was 6.31 µM (active).
As to `COc1cc(CC(=O)NCc2cccs2)cc(OC)c1OC`, the activity change, negative = inhibition is -17%.
On the same count and under the same terms, the result for `Clc1ccc(CSc2nnc(/C=C/c3ccccc3)o2)c(Cl)c1` reads -24.9%; that for `C#CCCCc1nc2ccccc2c(=O)n1N`, -10.2%.
The same measure, in the same setting: next, `O=C(NNC(=O)c1cc2c(s1)CCCC2)c1ccccc1`: -17.6%.
As to `Cc1c(Cl)c([N+](=O)[O-])nn1CCCC(=O)NC(C)c1ccccc1` (configuration not stated), the activity change, negative = inhibition was -2.71%.
Consider `COc1ccc(-c2nn(-c3ccccc3)cc2/C=N/Nc2ccccn2)cc1OC`, for which the activity change, negative = inhibition is -26.3%.
For the compound `CCCCC(O)(CCCC)C(=O)NN(C(=O)CCl)c1ccccc1`, the activity change, negative = inhibition is -6.18%.
With `CCOc1ccc(/C=N/NC(N)=S)cc1`, the activity change, negative = inhibition is -6.57%.
Turning to `NC1=C([N+](=O)[O-])C(c2ccccc2)C2=C(CCCC2=O)O1` (configuration not stated), the Potency is 20 µM (active).
Consider `CCCCC(=O)Nc1ccc(C(=O)Nc2cc(C(F)(F)F)ccc2Cl)cc1`, for which the activity change, negative = inhibition was -6.97%.
For the compound `O=C(NNC1CC(=O)N(c2cccc(Cl)c2)C1=O)c1cccnc1` (configuration not stated), the activity change, negative = inhibition was -13.5%.
Turning to `Cc1ccc(S(=O)(=O)N(C)C)cc1NC(=O)/C=C/c1cccs1`, the activity change, negative = inhibition was -12.9%.
As for `Cc1c(Br)cc(C(=O)N2CCCCCC2)c(C)c1C`, the Potency was 14.1 µM (active).
Regarding `CCC(C)(C)c1ccc(Oc2ccc(NC(=O)COC(=O)C3=COCCO3)cc2)cc1`, the Potency was 14.1 µM (active).
For `Cc1nc2ccc(C(=O)N3CCSCC3)cc2s1`, the Potency is 1.58 µM (active).
Take `O=C(CSCc1ccc(Cl)cc1)N1CCCCC1`: the Potency was 15.8 µM (active).
The same measure, in the same setting: the result for `Oc1ccccc1/C=N/n1c(-c2cccs2)n[nH]c1=S` reads 2.51 µM (active); that for `COC(=O)/C=C\C(=O)Nc1cccc([N+](=O)[O-])c1`, 3.16 µM (active).
In the case of `COc1ccc2c(Cl)c(C(=O)NCc3ccco3)sc2c1`, the Potency was 14.1 µM (active).
As for `COc1ccc2c(c1)CCc1c(C(=O)Nc3c(C)n(C)n(-c4ccccc4)c3=O)noc1-2`, the activity change, negative = inhibition was -26.2%.
Regarding `Cc1ccsc1C(=O)N/N=C/c1ccc([N+](=O)[O-])cc1`, the activity change, negative = inhibition was -12.4%.
Consider `Cc1nn(-c2ccccc2)c2c1C(c1cccc([N+](=O)[O-])c1)N(c1ccccc1)C(=O)N2` (configuration not stated), for which the activity change, negative = inhibition is -6.84%.
Still for that read-out and setting: next, `O=C(Cc1cccs1)N/N=C/c1ccc(OCc2ccccc2)cc1`: -20.3%; `CCN1CN(Cc2ccccc2)CNC1=S`: -9.5%; `Cc1cnc(NC(=O)CSc2nnc(C)s2)s1`: -0.21%.
Regarding `CCCN1CNC(=S)N(CCc2ccccc2)C1`, the activity change, negative = inhibition was 1.42%.
On the same count and under the same terms, next, `CCOc1cc(/C=N/NC(=O)OC)ccc1OCCSc1ccc(Cl)cc1`: -11.7%.
On to `COc1cccc(/C=N/Nc2ncc(C(F)(F)F)cc2Cl)c1O`, for which the activity change, negative = inhibition was -13.5%.
With `Cc1ccc(/C=N\n2c(-c3ccccc3)n[nH]c2=S)s1`, the Potency was 11.2 µM (active).
As for `Cc1sc2nc(CSCC(=O)Nc3c(Cl)cccc3Cl)[nH]c(=O)c2c1C`, the activity change, negative = inhibition is -14%.
As to `CCOP(=O)(OCC)C(Nc1cccc(C)c1)c1ccc(F)cc1` (configuration not stated), the activity change, negative = inhibition is -7.61%.
The same measure, in the same setting: the result for `Cc1ccc2nsnc2c1NC(=O)c1ccccc1[N+](=O)[O-]` reads -15.8%.
In the case of `COc1cccc(C(=O)NNC(=O)c2ccccc2Br)c1`, the activity change, negative = inhibition is -0.052%.
Still for that read-out and setting: the result for `O=C(NCc1cccs1)C(=O)NCC1OCCCN1S(=O)(=O)c1ccc(F)cc1` (configuration not stated) reads -5.48%.
For the compound `COC(=O)c1ccc(NC(=O)Nc2ccc(C)cc2)cc1`, the activity change, negative = inhibition was -17.3%.
`Cc1ccc2c(CSc3nncs3)cc(=O)oc2c1`: the activity change, negative = inhibition was -18.3%.
On the same count and under the same terms, next, `CC(=O)CC(c1ccccc1)C1C(=O)Oc2ccccc2C1=O` (configuration not stated): -12.2%.
The same measure, in the same setting: the result for `CCOC(=O)Cc1csc(SCC(=O)NC(C)C23CC4CC(CC(C4)C2)C3)n1` (configuration not stated) reads -15.9%.
The same measure, in the same setting: next, `CCC(C)NC(=O)c1ccccc1NC(=O)c1ccccc1N(C)S(C)(=O)=O` (configuration not stated): 1.34%; `CCS(=O)(=O)n1nc(-c2ccc(OC)cc2)nc1SC`: -4.54%; `CSCCC(NC(=O)COc1ccccc1)C(=O)Nc1ccc(C)cc1` (configuration not stated): -0.719%.
With `Cc1ccc(-c2cn3cc([N+](=O)[O-])ccc3n2)cc1`, the activity change, negative = inhibition is -11.8%.
`Cc1cc(=O)oc(C)c1C(=O)N1CCCCC1`: the activity change, negative = inhibition is -2.92%.
On the same count and under the same terms, the result for `c1ccc2sc(SCCSc3nc4ccccc4s3)nc2c1` reads 0.386%; that for `COC(=O)c1ccccc1NS(=O)(=O)c1ccc2[nH]c(=O)[nH]c2c1`, -11.9%.
As to `O=C(OCC#CCSc1nnc(-c2ccncc2)o1)c1sc2ccccc2c1Cl`, the Potency is 20 µM (active).
Take `O=C(CNC(c1ccccc1)c1ccccc1)Nc1ccc(F)cc1`: the activity change, negative = inhibition was -9.88%.
In the case of `CCCCOc1ccc(C(=O)NCc2ccco2)cc1`, the Potency was 15.8 µM (active).
As to `COc1cc(C(=O)Nc2nccs2)cc(OC)c1OC`, the activity change, negative = inhibition is -15.1%.
For `COc1ccc(NS(=O)(=O)c2ccc(NC(C)=O)cc2)cc1OC`, the activity change, negative = inhibition was -1.98%.
On to `Cc1c(O)c(Br)c(C)c(O)c1Br` (tested in a mixture with another compound), for which the Potency was 0.891 µM (active).
With `COc1ccc(CCNC(=O)CSc2nnc(-c3cccc(F)c3)o2)cc1OC`, the activity change, negative = inhibition is -14.4%.
Regarding `CCCCCCC(=O)N(O)C1CC(=O)N(c2ccccc2)C1=O` (configuration not stated), the Potency is 15.8 µM (active).
Regarding `Cc1cccc(N2CCN(C(=O)c3ccccc3NC(=O)C3CCCCC3C(=O)O)CC2)c1` (configuration not stated), the activity change, negative = inhibition was -8.91%.
`S=C(NCC1COc2ccccc2O1)Nc1ccc(Br)cc1` (configuration not stated): the activity change, negative = inhibition is -26.7%.
Still for that read-out and setting: the result for `Cc1ccc(-c2c(C)n([O-])c3c([n+]2=O)CCC3)cc1` reads -24.7%.

The values above are taken from PubChem BioAssay AID894 (National Center for Advancing Translational Sciences (NCATS), 2007).
